In PubChem BioAssay (NCI):
“And” between values parts separate entries of the source, which are not always exact repeats. Identical values can stand only once. The panel holds about 83,000 compounds, 20% with a hit somewhere; the sample as a whole holds those more often.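 Percent growth is the endpoint: 0 to 100 indicates growth inhibition (40 means 60% inhibition), 0 means no net growth, and negative values indicate cell death.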 Values without a mark were called inactive. The source made the active and inactive calls. How the source made its calls: active means growth percent below 10; inactive means the rest.

System: MDA-MB-468 breast
Experiment: NCI-60 one-dose screen, 48 h (100 = growth as untreated, 0 = no growth, -100 = all killed)
Conditions: 10 µM unless noted

| Compound | growth |
| --- | --- |
| CC(=O)OC[C@]12CCC(C)(C)C[C@H]1[C@@]1(O)[C@H](O)C[C@@H]3[C@@]4(C)CCCNC(C)(C)[C@@H]4CC[C@@]3(C)[C@]1(C)CC2 | 115% |
| Cc1ccc2nc3ccccc3c(NCc3ccc(Cl)cc3)c2c1 | -21.7% (active) |
| Nc1cc(-c2ccccc2)ccc1O | 93.5% |
| CC1(C)OC(=O)C(=Cc2ccc(C#N)cc2)C(=O)O1 | 91.7% and 96.1% |
| C=C1CC2(OC1=O)C(=O)N(CCCCCCCCCCCCN1C(=O)C3(CC(=C)C(=O)O3)c3ccccc31)c1ccccc12 (stereo not given) | 70.2% |
| O=C(Nc1ccc(I)cc1F)c1cc(F)ccc1O | -3.61% (active) |
| CC(O)CN(CC(C)O)c1ccc2c(c1)Cc1cc([N+](=O)[O-])ccc1-2 (stereo not given) | 100% |
| CCCCCCc1cc2cc(-c3csc(/C=C/c4ccccc4)n3)c(=O)oc2cc1O | -21.1% (active) |
| Cc1ccc(-c2nc3nc(-c4ccccc4)nc(N4CCCN(S(C)(=O)=O)CC4)c3o2)cc1 | 121% |
| Cc1ccccc1-c1cc(Cc2ccc(F)cc2)c(=O)[nH]n1 | 109% |
| CCCCCCCO | 96.4% |
| CC(C)[C@H](CO)Nc1nc(Nc2ccc(C(=O)NCCNS(=O)(=O)c3cccc4c(N(C)C)cccc34)c(Cl)c2)c2ncn(C(C)C)c2n1 | -14.1% (active) |
| N#Cc1nnn(-c2ccc(S(N)(=O)=O)cc2)c1NCC(=O)c1ccccc1 | 96.7% |
| COc1ccc(C(=O)c2cc(C(=O)/C=C/c3c(Cl)cccc3Cl)c3cc(C)ccn23)cc1 | 96.1% |
| FC(F)(F)c1ccc2c(c1)N(CCCN1CCN(C3CC3)CC1)c1ccccc1S2 | 54.1% |
| Cc1cc(N/C=c2\sc3ncnn3c2=O)no1 | 101% |
| COc1cc(/C=C2\CCCC3=C2N=C2SC=NN2C3c2cc(OC)c(OC)c(OC)c2)cc(OC)c1OC (stereo not given) | 18.1% |
| c1csc(-c2c3ccc(=[N+]4CCCCC4)cc-3oc3cc(N4CCCCC4)ccc23)c1 | -90% (active) |
| COc1ccc2c(/C=C3/C(=O)NC(=S)NC3C)cc(=O)oc2c1 (stereo not given) | 90.4% |
| Cc1cc(C)c2c(Nc3ncnc4c3sc3nc(C)cc(C)c34)n[nH]c2n1 | 92.2% |

| Compound | growth |
| --- | --- |
| Oc1c(C(Nc2ccccc2)c2ccccc2)ccc2cccnc12 (stereo not given) | 17.8% |
| C=C1CC[C@@H]2[C@](C)(COC(C)=O)[C@H](OC(C)=O)CC[C@@]2(C)[C@@H]1CC(NCc1ccc(F)cc1)C1=CCOC1=O (stereo not given in full) | 27.5% |
| Clc1cccc(Nc2ncnc3ccc(-c4cnc5[nH]ccc5c4)cc23)c1 | -16.9% (active) |
| O=c1[nH]c2ccccc2cc1-c1nnc(Cc2ccccc2)o1 | 53.9% |
| COc1ccc(CN2c3ccccc3Sc3ccccc32)cc1F | -0.673% (active) |
| COc1cc(/C=C2\C(=O)N(CCCOc3cc(O)c4c(=O)cc(-c5ccccc5)oc4c3)c3ccccc32)cc(OC)c1O | 89.4% |
| N#Cc1cccc(C2C3=C(COC3=O)N(CCO)c3cc4c(cc32)OCO4)c1 (stereo not given) | 21% |
| O=C1C(Cl)=C(Nc2ccc(S(=O)(=O)c3ccc(NC4=C(Cl)C(=O)c5ccccc5C4=O)cc3)cc2)C(=O)c2ccccc21 | -60.1% (active) |
| C=CCNCCCN1C(=O)c2ccc3c4c(ccc(c24)C1=O)C(=O)N(CCCNCC=C)C3=O | -88.5% (active) |
| Fc1ccc(-n2cc(COc3ncnc4sc5c(c34)CCCC5)nn2)cc1Cl | 106% |
| O=C(NCCc1ccc(O)c(O)c1)C12CC3CC(CC(C3)C1)C2 | 87.4% |
| CC1=C(C(=O)/C=C/c2ccc(N(C)C)cc2)C(c2ccccc2)NC(=S)N1 (stereo not given) | 102% |
| Nc1c(C(=O)Nc2ccccn2)sc2nc3c(cc12)CCCCCC3 | 8.53% (active) |
| CCCCCCCCOC(=O)c1c(C)[nH]c(/C=C2\N=C(c3ccc[nH]3)C=C2OC)c1C | -25.7% (active) |
| COc1ccc(/C=C(\C#N)n2nnc3cc(F)c(F)cc32)c(OC)c1OC | 35.3% |
| CCC(=O)Oc1ccc(-c2ccccc2)cc1Br | 98.4% |
| COc1ccc2c(c1)C(c1c[nH]c3ccccc13)(c1c[nH]c3ccccc13)CCO2 | 35% |
| CC(=O)OC(C(=O)O)c1ccccc1 (stereo not given) | 104% |
| CCOc1ccc([C@H]2C(C(=O)c3ccc(Cl)cc3)C3(N[C@@H]2c2ccccc2)C(=O)Nc2ccc(Br)cc23)cc1 (stereo not given in full) | -17.1% (active) |
| Cc1cc(=O)oc2cc(O)cc(O)c12 | 103% |
